PubChem BioAssay (Tox21)
Records with an inconclusive call do not appear. Calls of active or inactive are those of the source. Unless noted, calls come from the whole dose curve.

What was measured:
[1] = Nuclear factor erythroid 2-related factor 2/antioxidant responsive element (Nrf2/ARE) small molecule agonists: qHTS cell viability counter screen in human keratinocytes (AID 1919968; active = well fitted curve in the direction sought with a large enough effect in the repeat runs; an effect the other way counts as inactive or inconclusive; note: nearly all actives have a fitted effect of over 55% in size)
How it was run: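 In human HaCaT keratinocytes stably expressing an ARE-driven luciferase, compound exposure lasted 23 h at 37 C under 5% CO2. Viable cells are quantified with a protease-based fluorogenic reagent (CellTiter-Fluor) read 1 h after addition.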

[2] = Nuclear factor erythroid 2-related factor 2/antioxidant responsive element (Nrf2/ARE) small molecule agonists: luciferase reporter gene qHTS assay in human keratinocytes (AID 1919969); note: nearly all actives have a fitted effect of over 35% in size
[3] = target: Gonadotropin-releasing hormone receptor (Homo sapiens) (UniProt P30968); assay: Human gonadotropin-releasing hormone receptor (GnRHR) small molecule agonists, calcium flux assay in GnRHR-HEK293 cells (AID 1920063); note: nearly all actives have a fitted effect of over 35% in size
Chain of Gonadotropin-releasing hormone receptor (Homo sapiens) (P30968 whole entry, looked up): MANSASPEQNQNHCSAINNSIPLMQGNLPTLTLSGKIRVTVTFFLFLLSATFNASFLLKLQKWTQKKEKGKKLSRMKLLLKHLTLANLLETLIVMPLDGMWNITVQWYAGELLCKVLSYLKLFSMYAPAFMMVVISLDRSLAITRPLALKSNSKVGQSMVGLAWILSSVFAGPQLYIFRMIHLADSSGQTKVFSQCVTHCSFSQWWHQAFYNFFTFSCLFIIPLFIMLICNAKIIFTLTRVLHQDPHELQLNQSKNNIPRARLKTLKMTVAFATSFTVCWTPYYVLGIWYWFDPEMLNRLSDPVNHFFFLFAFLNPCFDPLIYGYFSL
How it was run: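 Intracellular calcium rise is the read-out: engineered human GnRHR HEK293 cells, dye-loaded, are exposed to DMSO-dissolved compounds and fluorescence at Ex/Em 480/540 is tracked for 3 min.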

[4] = target: KiSS-1 receptor (Homo sapiens) (UniProt Q969F8); assay: Human kisspeptin (KISS1R) small molecule agonists, calcium flux assay in KISS1R-HEK293 cells (AID 1920064; active = well fitted curve in the direction sought with a large enough effect in the repeat runs; an effect the other way counts as inactive or inconclusive)
Chain of KiSS-1 receptor (Homo sapiens) (Q969F8 whole entry, looked up): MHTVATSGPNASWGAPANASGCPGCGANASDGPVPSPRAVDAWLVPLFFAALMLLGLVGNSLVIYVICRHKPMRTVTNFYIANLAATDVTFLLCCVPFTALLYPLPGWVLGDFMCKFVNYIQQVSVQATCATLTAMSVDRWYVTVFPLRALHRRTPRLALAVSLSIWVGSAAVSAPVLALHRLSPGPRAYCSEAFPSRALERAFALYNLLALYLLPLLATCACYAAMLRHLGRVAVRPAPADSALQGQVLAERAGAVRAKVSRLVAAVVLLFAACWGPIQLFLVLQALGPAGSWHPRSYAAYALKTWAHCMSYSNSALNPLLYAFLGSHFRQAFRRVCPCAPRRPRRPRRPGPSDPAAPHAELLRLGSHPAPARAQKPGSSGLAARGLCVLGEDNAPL
How it was run: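 Concentration-response testing used 15 concentrations in triplicate on human KISS1R-expressing HEK293 cells. Calcium-dependent fluorescence (Ex/Em 480/540) was followed kinetically for 3 min after compound transfer.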

[5] = G protein-coupled receptor (GPCR) small molecule agonists, calcium flux assay: HEK293 wild type cell line counter screen (AID 1920065)
How it was run: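 Fluorescence intensity signals activation. After overnight (18 h) culture and a 1 h calcium dye load at 37 C, compounds are added by pin tool and the plate read at 480/540 nm for 3 min in 1 s steps.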

[6] = p53 small molecule agonists, cell-based qHTS assay with rat liver microsomes (AID 1963578)
How it was run: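 Read-out is beta-lactamase reporter fluorescence (LiveBLAzer, 2 h, room temperature, dark) in p53RE-bla cells treated 16 h at 37 C with compound, rat liver microsomes and NADPH, both 0.5 mg/mL final.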

[7] = p53 small molecule agonists, cell-based qHTS assay with human liver microsomes: qHTS cell viability counter screen (AID 1963579); note: nearly all actives have a fitted effect of over 45% in size
How it was run: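 Cells carrying the p53 response-element beta-lactamase reporter are treated for 16 h at 37 C with test compounds in the presence of human liver microsomes and NADPH (both 0.5 mg/mL final); ATP-based CellTiter-Glo luminescence then reports viability.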

[8] = p53 small molecule agonists, cell-based qHTS assay with rat liver microsomes: qHTS cell viability counter screen (AID 1963580); note: nearly all actives have a fitted effect of over 45% in size
How it was run: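 Luminescent ATP readout (CellTiter-Glo, 30 min at room temperature) reports viability of p53RE-bla HCT-116 cells after 16 h at 37 C with test compounds under metabolic activation by rat liver microsomes and NADPH at 0.5 mg/mL final each.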

[9] = p53 small molecule agonists, cell-based qHTS assay: qHTS cell viability counter screen (AID 1963581); note: nearly all actives have a fitted effect of over 45% in size
How it was run: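 Luminescence from CellTiter-Glo, reflecting ATP content, serves as the cytotoxicity measure; it is taken after the 2 h reporter substrate step in HCT-116 p53RE-bla cells dosed for 16 h at 37 C.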

[10] = p53 small molecule agonists, cell-based qHTS assay (AID 1963582; active = well fitted activation curve with a large enough effect in the signal ratio in the repeat runs, not every such curve was filed as active; the % refers to the signal ratio)
How it was run: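 After plating, p53RE-bla cells sat 5 h in the incubator; compounds or DMSO vehicle were pinned in; a 16 h incubation at 37 C followed; FRET substrate was added and, 2 h later at RT, fluorescence was measured.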

[11] = target: 5-hydroxytryptamine receptor 2A (Homo sapiens) (UniProt P28223); assay: 5-hydroxytryptamine receptor 2A (HTR2A) small molecule antagonists, cell-based qHTS assay (AID 1963586); note: nearly all actives have a fitted effect of over 45% in size
Chain of 5-hydroxytryptamine receptor 2A (Homo sapiens) (P28223 whole entry, looked up): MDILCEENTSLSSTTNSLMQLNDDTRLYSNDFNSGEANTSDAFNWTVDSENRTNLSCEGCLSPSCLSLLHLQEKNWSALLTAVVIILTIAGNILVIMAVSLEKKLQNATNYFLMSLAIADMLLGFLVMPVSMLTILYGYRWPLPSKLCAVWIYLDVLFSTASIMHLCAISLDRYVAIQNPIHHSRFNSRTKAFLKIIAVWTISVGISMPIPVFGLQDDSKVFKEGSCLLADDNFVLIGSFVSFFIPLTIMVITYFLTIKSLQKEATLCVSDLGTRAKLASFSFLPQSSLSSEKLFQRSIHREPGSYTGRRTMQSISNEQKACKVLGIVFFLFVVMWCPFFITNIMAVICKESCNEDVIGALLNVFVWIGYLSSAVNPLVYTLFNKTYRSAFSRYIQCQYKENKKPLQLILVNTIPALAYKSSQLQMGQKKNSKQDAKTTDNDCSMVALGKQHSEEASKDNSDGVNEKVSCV
How it was run: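 CHO cells stably expressing human HTR2A were plated for 18 h at 37 C, then loaded with calcium dye for 1 h. Compounds were preincubated 5 min at room temperature before DOI (4 nM solution) was added. Kinetic fluorescence was read for 3 min.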

[12] = target: 5-hydroxytryptamine receptor 2A (Homo sapiens) (UniProt P28223); assay: 5-hydroxytryptamine receptor 2A (HTR2A) small molecule agonists, cell-based qHTS assay (AID 1963587); note: nearly all actives have a fitted effect of over 30% in size
How it was run: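 HTR2A-CHO cells, plated 18 h at 37 C/5% CO2, dye-loaded 1 h at 37 C; compounds in DMSO added by pin tool (agonist mode). Intracellular calcium flux read as kinetic fluorescence on FDSS over 2 min at 1 s intervals.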

[13] = target: Muscarinic acetylcholine receptor M1 (Homo sapiens) (UniProt P11229); assay: Cholinergic receptor muscarinic 1 (CHRM1) small molecule antagonists, cell-based qHTS assay (AID 1963588); note: nearly all actives have a fitted effect of over 40% in size
Chain of Muscarinic acetylcholine receptor M1 (Homo sapiens) (P11229 whole entry, looked up): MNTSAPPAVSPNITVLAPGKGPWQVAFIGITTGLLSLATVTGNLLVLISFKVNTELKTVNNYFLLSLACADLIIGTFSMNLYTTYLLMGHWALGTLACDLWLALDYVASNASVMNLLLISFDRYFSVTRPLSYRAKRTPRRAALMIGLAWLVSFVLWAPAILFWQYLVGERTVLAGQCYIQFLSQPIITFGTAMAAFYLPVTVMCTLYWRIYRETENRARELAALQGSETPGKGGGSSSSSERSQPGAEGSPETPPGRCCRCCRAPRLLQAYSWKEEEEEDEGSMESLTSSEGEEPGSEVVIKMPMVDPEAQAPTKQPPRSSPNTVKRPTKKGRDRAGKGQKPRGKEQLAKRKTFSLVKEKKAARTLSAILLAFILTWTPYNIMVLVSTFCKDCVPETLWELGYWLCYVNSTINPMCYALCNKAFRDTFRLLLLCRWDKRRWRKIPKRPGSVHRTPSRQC
How it was run: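 Compounds were tested at 15 concentrations in three independent runs. Dye-loaded CHRM1-CHO cells were exposed 5 min at room temperature before stimulation by acetylcholine added at 50nM. Intracellular calcium was read kinetically on FDSS for 3 min.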

[14] = target: Muscarinic acetylcholine receptor M1 (Homo sapiens) (UniProt P11229); assay: Cholinergic receptor muscarinic 1 (CHRM1) small molecule agonists, cell-based qHTS assay (AID 1963589); note: nearly all actives have a fitted effect of over 35% in size
How it was run: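 Fluorescent calcium dye reports M1 activation in stably transfected CHO cells. Compounds, 15 concentrations, added after 1 h dye loading at 37 C; kinetic reading at 1 sec intervals.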

[15] = cAMP Responsive Elements (CRE) small molecule agonists, cell-based qHTS assay (AID 1963590)
How it was run: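 Compound exposure lasted 3 h at 37 C/5% CO2 in CRE-bla HEK 293T cells grown in assay medium with 10% dialyzed FBS and 25 mM HEPES. Reporter signal came from LiveBLAzer B/G FRET substrate, 2 h, room temperature.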

[16] = target: D(2) dopamine receptor (Homo sapiens) (UniProt P14416); assay: Dopamine D2 receptor (DRD2) small molecule agonists, cell-based qHTS assay (AID 1963594); note: nearly all actives have a fitted effect of over 35% in size
Chain of D(2) dopamine receptor (Homo sapiens) (P14416 whole entry, looked up): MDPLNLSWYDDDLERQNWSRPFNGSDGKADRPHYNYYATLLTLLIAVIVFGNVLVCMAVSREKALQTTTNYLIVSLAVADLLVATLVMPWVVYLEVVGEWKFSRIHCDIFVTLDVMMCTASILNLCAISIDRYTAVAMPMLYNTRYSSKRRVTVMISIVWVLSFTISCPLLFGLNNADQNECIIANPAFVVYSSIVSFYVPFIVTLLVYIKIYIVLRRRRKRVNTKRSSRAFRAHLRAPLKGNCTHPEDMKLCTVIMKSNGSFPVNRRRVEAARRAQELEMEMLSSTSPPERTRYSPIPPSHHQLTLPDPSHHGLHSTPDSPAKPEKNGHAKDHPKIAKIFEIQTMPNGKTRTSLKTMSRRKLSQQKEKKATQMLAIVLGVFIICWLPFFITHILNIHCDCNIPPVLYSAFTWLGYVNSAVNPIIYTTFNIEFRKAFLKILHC
How it was run: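 HEK293 cells stably expressing DRD2 were cultured 24 h at 37 C, then given Ro20-1724 (0.1 mM final) and compounds for 10 min at room temperature. NKH477 (200nM) was then added for 30 min. cAMP was read by HTRF.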

[17] = target: D(2) dopamine receptor (Homo sapiens) (UniProt P14416); assay: Dopamine D2 receptor (DRD2) small molecule antagonists, cell-based qHTS assay (AID 1963595; active = well fitted inhibition curve with a large enough effect in the signal ratio in the repeat runs, with a control signal flat; the % refers to the signal ratio)
How it was run: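 In this cell-based antagonist screen, compounds act for 10 min at room temperature before a 30 min challenge with 12 nM quinpirole and 200 nM NKH477. cAMP is quantified by HTRF competition in DRD2-HEK293 cells containing 0.1 mM Ro20-1724.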

[18] = cAMP Responsive Elements (CRE) small molecule antagonists, cell-based qHTS assay (AID 1963591; active = well fitted inhibition curve with a large enough effect in the signal ratio in the repeat runs, not every such curve was filed as active; the % refers to the signal ratio)
How it was run: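 Stimulation used NKH477 at a final 0.25 uM for 3 h in compound-treated CRE-bla HEK293T cells, seeded 18 h beforehand. Reporter activity was measured with LiveBLAzer B/G FRET substrate after 2 h at room temperature.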

[19] = target: Beta-2 adrenergic receptor (Homo sapiens) (UniProt P07550); assay: Adrenergic beta2 receptor (ADRB2) small molecule antagonists, cell-based qHTS assay (AID 1963592); note: series mostly up to about 92 µM; nearly all actives have a fitted effect of over 50% in size
Chain of Beta-2 adrenergic receptor (Homo sapiens) (P07550 whole entry, looked up): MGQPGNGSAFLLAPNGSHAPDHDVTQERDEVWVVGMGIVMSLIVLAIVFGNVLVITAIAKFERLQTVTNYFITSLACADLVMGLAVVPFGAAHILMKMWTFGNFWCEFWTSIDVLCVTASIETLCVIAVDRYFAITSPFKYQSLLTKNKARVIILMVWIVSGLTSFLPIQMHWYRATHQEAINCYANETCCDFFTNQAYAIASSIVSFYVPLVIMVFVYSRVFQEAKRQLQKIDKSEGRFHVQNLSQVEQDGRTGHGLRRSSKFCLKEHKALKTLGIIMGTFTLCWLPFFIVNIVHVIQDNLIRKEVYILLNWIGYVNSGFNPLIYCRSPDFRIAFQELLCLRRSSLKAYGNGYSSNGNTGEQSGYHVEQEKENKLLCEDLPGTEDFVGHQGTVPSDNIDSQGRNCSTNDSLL
How it was run: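 Assay format: CHO-ADRB2 cells, 18-20hr seeding at 37C/5% CO2, then compound plus 1nM isoproterenol agonist mix for 0.5hr RT. Homogeneous time-resolved fluorescence cAMP detection after 1hr, expressed as 665/615 nm ratio.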

Measured: Potency

Cn1c(=O)[nH]c2ncn(C)c2c1=O
not listed: [18] | [19]
inactive: all other assays above

N#Cc1cscn1
not listed: [12]
inactive: all other assays above

CC(C)C/C=C(\C=O)c1ccccc1
not listed: [11]
inactive: all other assays above

CNCCc1ccccn1
not listed: [11] | [12] | [13] | [14]
inactive: all other assays above
